Data: the supplement of paper PMC3334620
Over roughly 33,000 sequences, “E-score (-0.5 to 0.5)” has its median near -0.017; the highest 2% begin near 0.3. Many of the other results were omitted from the sample, so the highest values are more common in it than they were.

What follows are sequences tested against T1, Sut1 (UniProt P53032) (assay: PBM E-score (8-mer binding enrichment) (E-score (-0.5 to 0.5)); higher = stronger / more preferred TF binding). Conditions: protein concentration: 200 nM; construct: GST-full length.
T1 sequence: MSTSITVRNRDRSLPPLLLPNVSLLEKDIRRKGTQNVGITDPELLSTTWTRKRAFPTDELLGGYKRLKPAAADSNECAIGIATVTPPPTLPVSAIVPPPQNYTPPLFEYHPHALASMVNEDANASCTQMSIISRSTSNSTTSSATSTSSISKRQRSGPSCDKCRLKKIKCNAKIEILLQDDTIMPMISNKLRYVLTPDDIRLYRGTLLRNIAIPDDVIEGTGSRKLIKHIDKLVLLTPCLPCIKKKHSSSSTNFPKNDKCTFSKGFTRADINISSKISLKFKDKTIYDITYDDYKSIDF
Method: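 Universal 'all 10-mer' protein binding microarrays (Agilent AMADID 015681) probed with GST-tagged S. cerevisiae TFs (full-length or DBD) made by in vitro transcription/translation (PURExpress), about 100-200 nM. Bound TF was detected with fluorescent anti-GST. Each ungapped 8-mer (which stands for itself and its reverse complement) is scored by the PBM enrichment score (E-score), a modified Wilcoxon-Mann-Whitney statistic from -0.5 to +0.5, computed with the Universal PBM Analysis Suite. Scale: above 0.35 generally sequence-specific binding.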

Sequence | PBM E-score
AAGTCCAT | 0.0246
GTATACAA | 0.179
TAGTTAGA | 0.169
AGACGGAG | 0.322
ACGGAGCG | 0.2
ATGCACGG | -0.114
CATCTCCA | -0.036
AATGATAA | 0.299
GAGCCGGA | 0.254
CGTCAAGA | -0.239
GCGCTAAC | -0.0641
TGCCTACA | -0.15
TTACGGAA | 0.198
CATTCTGA | 0.00217
CCAGGGTC | -0.265
TCCGAAGA | 0.39
GGCCGGAA | 0.0761
AGTTTTTG | 0.28
TCCTTCCA | -0.243
AAACGCGC | -0.123
GAGTGATA | 0.13
AATTTAAT | 0.317

Sequence | PBM E-score
ATGTTGAA | 0.131
GGCAATTA | 0.0911
AGGACTGC | -0.334
CGGAAAGA | 0.312
GAAGATTC | 0.171
CCGACACC | -0.0623
GGTCCGAA | 0.437
AAATATAA | 0.273
ATATAGGA | 0.0279
AACACTCC | 0.256
TCGGTGAA | 0.0263
CGGACTGC | 0.377
AAATATCA | 0.161
AAGGGTCT | -0.114
ATGAGCTA | 0.0367
GGGACTTA | -0.0858
TAATATAA | 0.306
GTATATAA | 0.277
GGAAATAA | 0.24
CCGGAAGG | 0.169
ATTAAGAC | 0.123
AATAATAC | 0.202

Sequence | PBM E-score
CTCTATAA | 0.186
ATAAATAC | 0.275
GCACCGTA | 0.0972
CGTCTGTC | -0.213
CCGAGAAA | 0.339
GGATAGCA | 0.0461
ACACCTCG | -0.103
ATGAATAA | 0.146
ATGTTATG | 0.211
AGGTTAGG | -0.0421
ATTACGGG | -0.0151
AACGGAGG | -0.0314
GTGGCAGA | -0.253
ATTCCGTG | 0.273
AGTCCGCC | 0.375
GCGAACGA | 0.0664
ACCGATCA | 0.12
AGAAAAAG | 0.138
CTACAATA | 0.181
ATACCGGC | -0.0331
GCGGACAA | 0.23
GCGCTTGA | 0.0596

Sequence | PBM E-score
GCGCAGCA | -0.232
CGAGTAGA | -0.0364
GGAGTATA | 0.311
CTCCGGAG | 0.487
AACTAGAG | 0.0891
CTTCGCTA | -0.0699
CGCCGGCC | -0.0583
ACTTCGGG | 0.0676
CGTTCGGA | 0.385
AATTCCCT | -0.0468
ATCACGGG | -0.0946
GTCCGGAA | 0.402
AACAATAA | 0.192
CCGGAAGA | 0.312
GGTAATAA | 0.188
CGAAAACC | 0.0693
ATATAACC | 0.0866
TCGGAACA | 0.303
AAACCGGC | 0.0626
GCAACGGC | -0.0987
TCCGGACA | 0.415
ATCCTTCG | 0.0447
